# Measured values from PubChem BioAssay (NCI).
# The panel holds about 83,000 compounds, 20% with a hit somewhere; the sample as a whole holds those more often.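 Negative percent growth values reflect cell death: -40 means 40% of the cells present at the start died, and -100 means all died.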 Values without a mark were called inactive. Activity calls are given as the source filed them. Rule for the calls: active = growth percent below 10; inactive = the rest.
# System: SF-539 CNS
# Assay: NCI-60 one-dose screen, 48 h (100 = growth as untreated, 0 = no growth, -100 = all killed)
# Conditions: 10 µM unless noted
row,Compound,growth
1,O=C1c2cccc3cccc(c23)C(=O)N1N1C(=O)c2cccc3c(N4CCOCC4)ccc(c23)C1=O,101%
2,CCO/C=N/C1=C(C#N)C(c2ccc(OC)cc2)c2sc3c(F)cccc3c2O1 (stereo not given),-23.7% (active)
3,Cc1ccc(CNc2ccc(Cl)cc2NCc2ccc(C)c(O)c2)cc1O,25.8%
4,O=C(c1ccc(-c2nc(CSc3nc4ccccc4s3)no2)cc1)N1CCSCC1,80.3%
5,C/C(=C(/c1ccc(Cl)cc1)c1ccc(OCCN2CCCC2)cc1)c1ccc(Cl)cc1,91.8%
6,CC[C@]12C=CCN3CC[C@@]4(c5cc(NC(=O)CCC(=O)OCc6cn(Cc7ccc(F)cc7)nn6)c(OC)cc5N(C)[C@H]4[C@@](O)(C(=O)OC)[C@@H]1OC(C)=O)[C@@H]32,96.9%
7,C=C(C)[C@@H]1CC[C@]2(C(=O)O)CC[C@]3(C)[C@H](CC[C@@H]4[C@@]5(C)C[C@@H](Cc6cn(CCO[C@@H]7O[C@H](COC(C)=O)[C@H](OC(C)=O)[C@H](OC(C)=O)[C@H]7OC(C)=O)nn6)[C@H](O)C(C)(C)[C@@H]5CC[C@]43C)[C@@H]12,79.3%
8,C=CCn1c(SCC(=O)Nc2ccc(C(=O)/C=C/c3ccc(Cl)cc3)cc2)nnc1-c1cc(-c2ccc(S(N)(=O)=O)cc2)nc2ccccc12,87%
9,CCOC(=O)C1=NN(c2ccccc2)C(=O)/C1=C\N1C(=O)CC(=O)NC1=S,100%
10,CC12CCC3c4ccccc4CCC3(CO1)C2 (stereo not given),104%
11,O=C1CC(N2C(=O)/C(=C/C(Cl)=C\c3ccc([N+](=O)[O-])cc3)SC2=S)C(=O)N1c1ccc(Cl)cc1 (stereo not given),15.9%
12,CC1(C)c2[nH]c3ccccc3c2C[C@]2(C)[C@H]3CC=C4[C@@H]5C[C@@](C)(C(N)=O)CC[C@]5(C)CC[C@@]4(C)[C@]3(C)CC[C@@H]12,80.9%
13,CCCCCOc1ccc(C(=O)/C(Br)=C/C(=O)O)cc1,100%
14,CC(C)N1CCN(Cc2ccc3c(NNC(=O)c4ccccc4)nc4cc(F)ccc4n23)CC1,10.5%
15,N#Cc1cccc(NC(=O)c2oc3ccccc3c2-c2cnn(-c3ccccc3)c2)c1,81.5% [50 µM]
16,Cc1cccc(N2CCN(CC(O)COc3ccc(Cl)cc3)CC2)c1 (stereo not given),101%
17,CCOC(=O)c1c(C)nc2c(c1N)CC(=O)N2Cc1cc(F)cc(Cl)c1,94.2%
18,C[C@@H]1CCC[C@H]1CC(N)C(=O)O (stereo not given in full),105%
19,O=CC1(C2(C=O)c3ccccc3-c3ccccc32)c2ccccc2-c2ccccc21,-64.5% (active)
20,O=C1Nc2ccc(I)cc2C1=O,100%

row,Compound,growth
1,CN1CCN(c2ccc(NC(=O)c3nc4ccc5[nH]ncc5c4c4c3CCCC4)cc2C(F)(F)F)CC1,89.6%
2,CN(C)C1CCN(Cc2ccc(NC(=O)c3cncc(C#Cc4cnc(N)c5ncccc45)c3)cc2C(F)(F)F)CC1,59.6%
3,COc1ccc(C/C(C)=C(/c2ccc(OCCN3CCCCC3)cc2)c2ccc(OC(=O)NCc3ccccc3)cc2)cc1,-92.5% (active)
4,COc1ccccc1NC(=O)Cn1cc(CN2CCN(c3ccnc4cc(Cl)ccc34)CC2)nn1,99.3%
5,N=C(N)c1ccc(-c2ccc(-c3ccc(F)cc3)o2)o1,21.9%
6,CN1C(=O)/C(=C/c2ccc(C(=O)Nc3ncc(Cc4ccc(Cl)cc4)s3)cc2)SC1=S,47.3%
7,CCCCCC(=O)OCC(=O)O[C@@H]1C[C@]2(C(C)C)O[C@@]1(C)[C@@H]1CC[C@@H](C)[C@H]1[C@@H]2OC(=O)/C=C/c1ccccc1,92.3%
8,CC(=O)N(N=Nc1ccccc1)c1cccc2ccccc12,111%
9,COc1ccc(/C=C2\C(=O)N=C3N2NC(c2cc(Br)ccc2O)C=C(C)N3c2ccccc2)cc1 (stereo not given),99.9%
10,CC(C)(C)[Si](C)(C)O[C@H]1C(=O)C=CN2CC=C[C@@H]12,99.4% [100 µM]
11,C=C1C(=O)O[C@H]2[C@H]1CC/C(COC(=O)CSCCSCC(=O)OC/C1=C/CC[C@@]3(C)O[C@H]3[C@H]3OC(=O)C(=C)[C@@H]3CC1)=C\CC[C@@]1(C)O[C@@H]21,1.67% (active)
12,Brc1ccc2[nH]cc(-c3nonc3-c3c[nH]c4ccccc34)c2c1,59.9%
13,COc1cccc(NC(=O)Cn2cc(CN3CCN(c4ccnc5cc(Cl)ccc45)CC3)nn2)c1,87.7%
14,CCOc1ccc(NC(=O)CSc2oc(-c3ccccc3)nc2S(=O)(=O)c2ccc(F)cc2)cc1,6.59% (active)
15,O=C1Nc2ccc(Br)cc2/C1=N/c1n[nH]c(=S)s1,99.7%
16,COc1ccc(C(=O)C2C(c3ccc(OC)cc3)CN(C)C23C(=O)Nc2ccccc23)cc1 (stereo not given),104%
17,Cc1noc(C)c1C(=O)OCc1coc2ccccc2c1=O,68.5%
18,C[C@]12CC[C@@H]3c4ccc(O)c([N+](=O)[O-])c4CC[C@H]3[C@@H]1CCC2=O,98.2%
19,COc1cccc([C@H]2c3[nH]c4ccccc4c3C[C@H]3C(=O)N(CCCCCCC(=O)NO)CC(=O)N23)c1,60.6%
20,CO/N=C(/C)c1ccc(NC(=O)CSc2nnc(-c3ccncc3)n2-c2ccccc2)cc1,-31.2% (active)
